{"source": "PubChem BioAssay AID652154", "about": "(Broad Institute, 2013)", "note": "Screen size: about 360,000 compounds; about 4,200 (1.2%) were called active. The full list was thinned out, with actives kept by preference. Values without a mark were called inactive.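 The calls were made as follows: active = mean replicate inhibition at least 60% with every replicate also reaching 60%; inconclusive = only one of the two criteria is met; inactive = mean below 60% and not all replicates reaching 60%.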"}
{"assay": "inhibitors of PAX8-driven TPO luciferase reporter, primary screen, RMG-I cells, single concentration (AID 652154);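 also: luciferase light reporting Pax8 driven TPO promoter activity; plate controls were median of neutral control wells for no effect and mitoxantrone controls for full effect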", "conditions": "SteadyGlo, 24 h, at 12.6 µM, hits give high values"}
{"smiles": "C[C@H](CO)N1C[C@H](C)[C@@H](CN(C)C(=O)c2cnccn2)Oc2ncc(-c3ccccc3F)cc2C1=O", "inhibition": "2.74%"}
{"smiles": "C[C@H](CO)N1C[C@H](C)[C@H](CN(C)CC2CC2)Oc2ccc(NC(=O)c3ccncc3)cc2C1=O", "inhibition": "-14.7%"}
{"smiles": "Cc1ccc(S(=O)(=O)Nc2cccc3c2O[C@@H](CN(C)S(=O)(=O)c2c(C)noc2C)[C@@H](C)CN([C@H](C)CO)C3=O)cc1", "inhibition": "-20.1%"}
{"smiles": "Cc1noc(C)c1NC(=O)N(C)C[C@H]1Oc2ccc(NC(=O)C3CCCCC3)cc2CC(=O)N([C@@H](C)CO)C[C@H]1C", "inhibition": "-10.9%"}
{"smiles": "C[C@@H]1CCCCO[C@@H](CN(C)CC2CC2)[C@H](C)CN([C@H](C)CO)C(=O)c2cc(NS(=O)(=O)c3ccccc3)ccc2O1", "inhibition": "3.85%"}
{"smiles": "C[C@@H]1CN([C@@H](C)CO)C(=O)c2cc(NS(=O)(=O)c3cccs3)ccc2O[C@@H](C)CCCCO[C@@H]1CN(C)C(=O)NC1CCCCC1", "inhibition": "1.62%"}
{"smiles": "CN(C)CC(=O)Nc1ccc2c(c1)[C@H]1C[C@@H](CC(=O)NCc3ccccn3)O[C@@H](CO)[C@H]1O2", "inhibition": "-17.3%"}
{"smiles": "C[C@H](CO)N1C[C@H](C)[C@@H](CN(C)Cc2ccc(C(F)(F)F)cc2)OCc2ccccc2-c2c(n(C)c3ccccc23)C1=O", "inhibition": "24%"}
{"smiles": "CCCNC(=O)N1C[C@H]2[C@@H](c3ccccc31)[C@@H](CO)N2C(=O)NCCC", "inhibition": "-23.2%"}
{"smiles": "O=C(C[C@H]1C[C@@H]2c3cc(NC(=O)c4cccnc4)ccc3O[C@@H]2[C@H](CO)O1)NCc1ccccn1", "inhibition": "-7.94%"}
{"smiles": "CN1[C@@H]2CN(C(=O)c3ccc(F)cc3)c3ccccc3[C@@H]2[C@@H]1CO", "inhibition": "-1.94%"}
{"smiles": "Cc1ccc(OCC(=O)Nc2ccc(N3CCN(C(=O)c4ccco4)CC3)cc2)c(C)c1", "inhibition": "7.91%"}
{"smiles": "Cc1ccnc(NC(=O)C2CCN(S(=O)(=O)c3c(C)c(C)cc(C)c3C)CC2)c1", "inhibition": "74.9% (active)"}
{"smiles": "CCCCC(=O)NC(c1ccc(OC)c(OC)c1)c1ccc2cccnc2c1O", "note": "(stereo unspecified)", "inhibition": "78.7% (active)"}
{"smiles": "COc1ccccc1-c1ccc2c(c1)O[C@H](CN(C)C(=O)c1cccnc1)[C@H](C)CN([C@@H](C)CO)S2(=O)=O", "inhibition": "-1.96%"}
{"smiles": "C[C@@H]1CN([C@@H](C)CO)C(=O)c2cc(NS(=O)(=O)c3ccccc3)ccc2O[C@@H](C)CCCCO[C@@H]1CN(C)S(=O)(=O)c1cccs1", "inhibition": "17.1%"}
{"smiles": "C[C@@H]1CCCCO[C@H](CN(C)S(=O)(=O)c2ccccc2)[C@@H](C)CN([C@@H](C)CO)C(=O)c2cc(NS(=O)(=O)c3ccccc3)ccc2O1", "inhibition": "0.573%"}
{"smiles": "CC(C)NC(=O)N(C)C[C@@H]1OCCCC[C@@H](C)Oc2ccc(NC(=O)Cc3ccccc3)cc2C(=O)N([C@H](C)CO)C[C@H]1C", "inhibition": "20.4%"}
{"smiles": "CCCCCCCCN1C(=O)[C@@H](CC(=O)NCc2ccccc2)C[C@@]2(C(=O)OC)C1=C[C@H](C(C)(C)C)O[C@@H]2C", "inhibition": "19.6%"}
{"smiles": "CC(C)C#Cc1ccc2c(c1)O[C@@H](CN(C)C(=O)NC(C)C)[C@H](C)CN([C@H](C)CO)S2(=O)=O", "inhibition": "-13.2%"}
{"smiles": "C[C@H](NC(=O)C[C@@H]1CC[C@@H](NC(=O)Cc2ccccn2)[C@@H](CO)O1)c1ccccc1", "inhibition": "26%"}
{"smiles": "OCCCNc1nccc(-c2cc(Nc3cccc(Cl)c3)ncn2)n1", "inhibition": "107% (active)"}
{"smiles": "COC(=O)/C=C\\C(=O)Nc1cccc([N+](=O)[O-])c1", "inhibition": "87.5% (active)"}
{"smiles": "O=C(Nc1cccc(NC(=O)c2ccccc2[N+](=O)[O-])c1)c1ccccc1Cl", "inhibition": "-26.3%"}
{"smiles": "C[C@@H]1CN([C@H](C)CO)C(=O)c2cccc(NS(=O)(=O)c3ccc(F)cc3)c2O[C@H]1CN(C)Cc1ccc(Oc2ccccc2)cc1", "inhibition": "16.4%"}
{"smiles": "CC(=O)Nc1c2c(nn1-c1cccc(C)c1)CSC2", "inhibition": "13.4%"}
{"smiles": "C[C@@H]1CN([C@@H](C)CO)S(=O)(=O)c2ccc(C#CCN(C)C)cc2O[C@@H]1CN(C)S(=O)(=O)c1cccc(F)c1", "inhibition": "-15.8%"}
{"smiles": "COCC(=O)Nc1ccc2c(c1)OC[C@@H](C)N(C(=O)CC1CC1)C[C@@H](C)[C@@H](OC)CN(C)C2=O", "inhibition": "-0.715%"}
{"smiles": "C[C@H](CO)N1C[C@H](C)[C@H](CN(C)C(=O)Nc2ccc(F)cc2)Oc2ncc(-c3cc4ccccc4o3)cc2C1=O", "inhibition": "23.1%"}
{"smiles": "CC(/C=N/NC(=O)c1cc(-c2ccc3ccccc3c2)n[nH]1)=C\\c1ccco1", "inhibition": "-6.24%"}
{"smiles": "COc1ccccc1NC(=O)N1C[C@H]2[C@@H](c3ccccc31)[C@@H](CO)N2C(=O)C1CCCC1", "inhibition": "14.9%"}
{"smiles": "COc1ccc(S(=O)(=O)N2CCCCN3[C@H](CO)[C@H](c4ccc(C5=CCCCC5)cc4)[C@@H]3C2)cc1", "inhibition": "69.6% (active)"}
{"smiles": "NS(=O)(=O)c1ccc(CCNC(=O)CN2C(=O)c3ccccc3S2(=O)=O)cc1", "inhibition": "0.854%"}
{"smiles": "NC1=CC(=O)C(=O)c2cccnc21", "inhibition": "117% (active)"}
{"smiles": "Cn1c(CCN2CCN(c3ccccn3)CC2)nc2cc(NS(=O)(=O)c3ccc(F)cc3)ccc21", "inhibition": "50.3%"}
{"smiles": "C[C@H](CO)N1C[C@H](C)[C@@H](CN(C)Cc2ccc(-c3ccccc3)cc2)Oc2ccc(NC(=O)CCC(F)(F)F)cc2CC1=O", "inhibition": "70.4% (active)"}
{"smiles": "Cc1oc2c(c1C(=O)N1CCOCC1)C(=O)c1ccccc1C2=O", "inhibition": "83.3% (active)"}
{"smiles": "CC(=O)c1ccc(S(=O)(=O)NCc2nnnn2-c2ccccc2)cc1", "inhibition": "3.71%"}
{"smiles": "CC(C)(C)OC(=O)NCCCCCNC(=O)c1nc[nH]c1C(=O)NCc1ccccc1", "inhibition": "8.72%"}
{"smiles": "O=C(NCc1nnnn1-c1ccc(Cl)cc1)c1ccc([N+](=O)[O-])o1", "inhibition": "77.5% (active)"}
{"smiles": "O=C(Nc1cccc([N+](=O)[O-])c1)N1CCc2ccccc2C1", "inhibition": "-115%"}
{"smiles": "COc1ccc(CN(C)C[C@H]2Oc3c(NS(=O)(=O)c4ccc(Cl)cc4)cccc3C(=O)N([C@H](C)CO)C[C@H]2C)cc1", "inhibition": "5.03%"}
{"smiles": "C=CC[C@]12C[C@@]3(O[C@H](c4ccc(C(F)(F)F)cc4)N=C3C[C@H](c3ccc(OC)cc3)[C@H]1C)N(C1CCN(Cc3ccccc3)CC1)C2=O", "inhibition": "-2.39%"}
{"smiles": "O=C(C[C@@H]1CC[C@@H]2[C@H](COC[C@@H](O)CN2C(=O)c2ccccc2F)O1)N1CCOCC1", "inhibition": "5.42%"}
{"smiles": "C[C@@H]1CN([C@@H](C)CO)C(=O)Cc2cc(NS(=O)(=O)c3ccc(Cl)cc3)ccc2O[C@H]1CN(C)Cc1ccc(C(F)(F)F)cc1", "inhibition": "84.5% (active)"}
{"smiles": "C[C@@H]1CN([C@H](C)CO)C(=O)Cc2cc(NC(=O)CCCN(C)C)ccc2O[C@@H]1CN(C)Cc1ccc(Oc2ccccc2)cc1", "inhibition": "-19.4%"}
{"smiles": "C[C@@H]1CCCCO[C@@H](CN(C)Cc2ccncc2)[C@@H](C)CN([C@@H](C)CO)C(=O)c2cc(NC(=O)Nc3ccc(F)cc3)ccc2O1", "inhibition": "-6.16%"}
{"smiles": "CCOc1cc(/C=N/NC(=O)CN2CCCCC2)ccc1O", "inhibition": "3.31%"}
{"smiles": "Cc1cc(C(=O)N/N=C\\C(Br)=C\\c2ccccc2)c(C)o1", "inhibition": "63% (active)"}
{"smiles": "C[C@@H]1CN([C@H](C)CO)S(=O)(=O)c2ccc(/C=C/c3ccccc3)cc2O[C@@H]1CN(C)Cc1ccccc1", "inhibition": "31%"}
{"smiles": "N#Cc1c(NC(=O)C2CCCO2)sc2c1CCCCC2", "note": "(stereo unspecified)", "inhibition": "-175%"}
{"smiles": "COc1ccc(S(=O)(=O)N2CCCCN3[C@H](C2)[C@H](c2ccc(C#CCC(C)C)cc2)[C@@H]3CO)cc1", "inhibition": "18.7%"}
{"smiles": "C/C=C/c1ccc([C@@H]2[C@@H](CO)N(C(C)=O)[C@H]2CN(C)C(=O)CN(C)C)cc1", "inhibition": "0.935%"}
{"smiles": "C[C@H](CO)N1C[C@H](C)[C@@H](CN(C)C)Oc2ccc(N(C)C)cc2C1=O", "inhibition": "-23.1%"}
{"smiles": "C[C@@H]1CCCCO[C@@H](CN(C)C(=O)CCC(F)(F)F)[C@@H](C)CN([C@H](C)CO)C(=O)c2cc(NC(=O)Nc3ccccc3)ccc2O1", "inhibition": "-44.3%"}
{"smiles": "CC1CCN(c2nc3c(c(=O)[nH]c(=O)n3C)n2CCCc2ccccc2)CC1", "inhibition": "-19.2%"}
